Structures are written as SMILES. About 1,100 (1.7%) of roughly 63,000 compounds were called active. Cut-off read from the data, not from the text of the source: active = cytotoxicity above about 50%; inactive = the rest. The list comes from a sample in which actives are over-represented; it also holds similar structures and randomly drawn compounds. Results with a measured potency or affinity are listed apart.

A short description of the test: HPDE-C7 pancreatic duct cell viability loss – fluorescence, HTS (AID 430).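 Note: cells exposed to compound for 48 hours before viability readout; 0% = vehicle and 100% = reference cytotoxic drug.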 Particulars: HPDE-C7 pancreatic duct cells viability, at 10 µM, active compounds read high.
In the case of `CCCCOc1ccc(S(=O)(=O)Nc2cccnc2)cc1`, the cytotoxicity was -5.2% (inactive).
The same measure for `O=C(NCc1ccc2c(c1)OCO2)c1cc2n(n1)C(C(F)(F)F)CC(c1ccc3c(c1)OCO3)N2` (configuration not stated): 13.5% (inactive).
As for `Cn1c(=O)[nH]c(=O)c2c1nc(N1CCN(c3cccc(Cl)c3)CC1)n2CCCc1ccccc1`, the cytotoxicity is 5.2% (inactive).
Regarding `Cc1nn(-c2ccccc2)c2c1C1(C(=O)N(C)c3ccccc31)N(c1ccccc1)C(=O)N2` (configuration not stated), the cytotoxicity was -21.2% (inactive).
For `Cn1cc(C(=O)NC2CCCCCC2)c(=O)c2cc(S(=O)(=O)N3CCCC3)ccc21`, the cytotoxicity was -2.6% (inactive).
As for `CCOCCCNC(=O)C(NC(=O)c1ccc(=O)[nH]c1)c1ccccc1` (configuration not stated), the cytotoxicity was 2.7% (inactive).
Take `Cc1c(C(=O)OC2CCCCC2)[nH]c2c1C(=O)CC(C)(C)C2`: the cytotoxicity is -3.5% (inactive).
On to `CCn1cc(C(=O)NCCCN(C)c2ccccc2)c(=O)c2cc(S(=O)(=O)N(C)C)ccc21`, for which the cytotoxicity was 10.5% (inactive).
The same measure for `Cc1nn(Cc2ccc(Cl)c(Cl)c2)c(C)c1NC(=O)c1cc(-c2ccc3c(c2)OCO3)on1`: 54.7% (active).
For the molecule `CCCOc1ccc(C2c3c(oc4cc(C)c(C)cc4c3=O)C(=O)N2CCCN(C)C)cc1` (configuration not stated), the cytotoxicity is -4.2% (inactive).
In the case of `O=C(COc1ccc(-c2nnco2)cc1)N1CCN(S(=O)(=O)c2ccccc2)CC1`, the cytotoxicity is -13% (inactive).
With `Cc1cc2cc(CCNC(=O)CC(C)C)c(=O)[nH]c2cc1C`, the cytotoxicity was 3.7% (inactive).
Regarding `CCC(c1nnnn1C1CCCC1)N(Cc1cccs1)Cc1cc2cc(C)ccc2[nH]c1=O` (configuration not stated), the cytotoxicity is 56.4% (active).
Consider `COc1ccc(OC)c(C2CC(=O)c3c([nH]c(C(=O)OC(C)C)c3C)C2)c1` (configuration not stated), for which the cytotoxicity was 65.9% (active).
Consider `COc1ccccc1NC(=O)c1ccc(Cl)c(S(=O)(=O)N2CCOCC2)c1`, for which the cytotoxicity was -10.1% (inactive).
`CCCn1nc(NC(=O)c2cccs2)c2cc3cc(OC)ccc3nc21`: the cytotoxicity is -7.4% (inactive).
As to `COC(=O)c1ccccc1NC(=O)c1nc2nc(C)cc(C)n2n1`, the cytotoxicity was 8.9% (inactive).
With `O=C(Nc1nc2ccccc2n1CCOc1ccccc1)c1ccco1`, the cytotoxicity is -12.8% (inactive).
In the case of `O=S(=O)(NCCc1csc(-c2ccccc2)n1)c1ccc2c(c1)OCCO2`, the cytotoxicity was 6.2% (inactive).
Regarding `C=CCOc1nc2c(c(=O)n(C)c(=O)n2C)n1Cc1ccc(Cl)cc1Cl`, the cytotoxicity is -22.3% (inactive).
`Cc1ccc(C(=O)Nc2ncc(Cc3ccccc3)s2)o1`: the cytotoxicity is 31.4% (inactive).
The same measure for `Cc1cc(C)c(C#N)c(SCS(=O)Cc2ccccc2)n1` (configuration not stated): -16.4% (inactive).
In the case of `CCN(CC)S(=O)(=O)c1ccc(Cl)c(C(=O)Nc2nncs2)c1`, the cytotoxicity was 2.1% (inactive).
Under `O=C(Nc1cccc2nsnc12)c1ccc2c(c1)OCCO2` stands -5.8% (inactive); under `Cc1nn(-c2ccccc2C(=O)O)c(=O)c2ccccc12`, 0.5% (inactive); under `N#Cc1nc(-c2ccc(OCc3ccc(Cl)cc3)cc2)oc1NCCCn1ccnc1`, -0.4% (inactive).
With `CC(=O)Nc1cccc(NC(=O)CSc2ncc(-c3ccc(Cl)cc3)n2Cc2ccco2)c1`, the cytotoxicity was 64% (active).
The same measure for `O=C(NCC(c1cccnc1)N1CCOCC1)c1cccs1` (configuration not stated): -33.1% (inactive); for `CCOC(=O)c1sc(NC(=O)c2ccco2)nc1-c1ccccc1`: -8.2% (inactive); for `O=C(O)CCc1ccc(-c2cccs2)n1NC(=O)c1ccc(Cl)cc1`: 0.6% (inactive).
With `CC1Cc2ccccc2N1C(=O)Cn1nnc(-c2ccccc2NC(=O)C2CCC2)n1` (configuration not stated), the cytotoxicity was -11.1% (inactive).
For the molecule `CC(=O)c1sc(-c2c(C)nc3sccn23)nc1C1CCCC1`, the cytotoxicity is 4.9% (inactive).
On to `O=C1CSC(c2ccccc2F)N1c1cc(Cl)ccc1O` (configuration not stated), for which the cytotoxicity is 9.2% (inactive).
Consider `CCCn1c(=O)c(C(=O)NCc2ccccn2)c(O)c2ccccc21`, for which the cytotoxicity is -12.9% (inactive).
The same measure for `CC(C)c1nc(SCc2c(F)cccc2Cl)c2c(=O)n(C)c(=O)n(C)c2n1`: 77.1% (active).
Turning to `COc1cccc(N2CCN(CC(=O)c3c[nH]c4ccc(OC)cc34)CC2C)c1` (configuration not stated), the cytotoxicity was 9.5% (inactive).
Regarding `Cc1cc(NC(=O)COC(=O)CSCc2ccc(Cl)c(Cl)c2)no1`, the cytotoxicity is -5.6% (inactive).
In the case of `O=C(CC1Oc2ccccc2NC1=O)NCCCN1CCN(C2CCCCC2)CC1` (configuration not stated), the cytotoxicity is 2.6% (inactive).
As to `C=C(C)c1cccc(C(C)(C)NC(=O)N2CCOCC2)c1`, the cytotoxicity was 7.9% (inactive).
With `Cc1ccc(S(=O)(=O)NC2OC(=O)C(Cl)=C2Cl)cc1` (configuration not stated), the cytotoxicity was 11.4% (inactive).
With `Cc1[nH]c2ccccc2c1NC(=O)CN1CCN(c2cccc(C(F)(F)F)c2)CC1`, the cytotoxicity is 62.1% (active).
As to `O=C(c1cc2ccccc2oc1=O)N1CCSC1c1ccco1` (configuration not stated), the cytotoxicity is 4.9% (inactive).
For `Cc1cccc(N=c2oc3cc(O)ccc3cc2C(N)=O)c1`, the cytotoxicity was 59.6% (active).
Regarding `Cn1c(C(=O)N2CCN(c3ccc(Cl)cc3)CC2)cc2c(=O)n(C)c3ccccc3c21`, the cytotoxicity is 6.6% (inactive).
On to `O=C(Nc1nc2ccccc2n1CCN1CCCC1)c1ccc(Cl)cc1`, for which the cytotoxicity is 59.6% (active).
Consider `Cn1c(NCC(O)c2ccccc2)nc2c1c(=O)n(Cc1ccc(Cl)cc1)c(=O)n2C` (configuration not stated), for which the cytotoxicity was 53.2% (active).
Under `CCN(CC)c1ccc2c(c1)C(=O)N(C)C2=O` stands 11.6% (inactive); under `Fc1cccc(Cl)c1Cn1nnc(-c2ccc3c(c2)OCO3)n1`, -6.1% (inactive); under `CCOc1ccc(C(=O)N2CCN(c3ccccc3)CC2)cc1OCC`, -51.5% (inactive).
As for `O=C(CCN1CCc2ccccc2C1)Nc1ccc2c(c1)OCO2`, the cytotoxicity is 2.3% (inactive).
For `Cn1c(=O)c2c(SCC(=O)N3CCC(Cc4ccccc4)CC3)nc(C3CC3)nc2n(C)c1=O`, the cytotoxicity is -3.8% (inactive).
In the case of `CCN(CC)c1ccc2cc(-c3nnc(-c4ccncc4)o3)c(=O)oc2c1`, the cytotoxicity was 59.2% (active).
As to `O=C(c1cnn2c1NC(c1ccco1)CC2C(F)(F)F)N1CCN(c2cccc(Cl)c2)CC1` (configuration not stated), the cytotoxicity is 50.2% (active).
Turning to `COc1ccc(-c2nnc(NC(=O)c3ccc(S(=O)(=O)N4COCC4(C)C)cc3)o2)cc1`, the cytotoxicity was 28.7% (inactive).
The same measure for `c1ccc(-c2ccc(-c3nc(-c4ccccn4)no3)cc2)cc1`: -4.1% (inactive); for `COc1ccc(CN2CCN(C(=O)c3cc(OC)c(OC)c(OC)c3)CC2)cc1OC`: -11.1% (inactive).
As for `CCOC(=O)c1c(N)sn(-c2ccccc2)c1=S`, the cytotoxicity was -2% (inactive).
Regarding `COc1ccc(C(=O)Oc2cccnc2)cc1OC`, the cytotoxicity was -11.9% (inactive).
With `CC(C)CCn1c(SCC(=O)OCn2nnc3ccccc3c2=O)nc2ccccc2c1=O`, the cytotoxicity is -1.3% (inactive).
As for `COc1ccc(CNC(=O)CSc2nnc(-c3ccc(NC(C)=O)cc3)n2C)cc1`, the cytotoxicity was -3.1% (inactive).
As to `N#Cc1c(NC(=O)Cn2c(=O)oc3ccccc32)oc(-c2ccccc2)c1-c1ccccc1`, the cytotoxicity was 72% (active).
As to `COc1ccc(-c2nnnn2-c2ccccc2OC)cc1`, the cytotoxicity is 46.6% (inactive).
Regarding `FC(F)(F)c1cc(-c2ccco2)nc(NCc2ccco2)n1`, the cytotoxicity was 0.5% (inactive).
For `CCC1C(O)=C(c2ccccn2)C(=N)N1c1ccccc1` (configuration not stated), the cytotoxicity was 0.3% (inactive).
For the molecule `CCc1nc(SCC(=O)Nc2cc(C)on2)c2c(C)c(C)sc2n1`, the cytotoxicity was -1.6% (inactive).
Under `COc1ccc(C)cc1NS(=O)(=O)c1ccc(NS(=O)(=O)c2ccc(NC(C)=O)cc2)cc1` stands -5.6% (inactive); under `c1ccc(CCN2CN(CCCN3CCOCC3)c3nc4ccccc4n3C2)cc1`, -23.9% (inactive); under `CCSC1=C(C#N)C(c2cccs2)C(C(=O)OC)=C(C)N1` (configuration not stated), 13.4% (inactive).
With `COc1ccc(C)cc1S(=O)(=O)N(CC(=O)N1CCOCC1)Cc1ccccc1`, the cytotoxicity was -1.7% (inactive).
On to `CCCCN(Cc1ccccc1)c1ncnc2nc[nH]c12`, for which the cytotoxicity is -1% (inactive).
In the case of `CCC(CC)C(=O)Nc1cc(NC(=O)C(CC)CC)cc(C(=O)O)c1`, the cytotoxicity is -16.6% (inactive).
Consider `Cc1ccccc1OCC(O)Cn1c(N2CCN(c3ccccc3)CC2)nc2c1c(=O)[nH]c(=O)n2C` (configuration not stated), for which the cytotoxicity was 82.9% (active).
With `Cc1cccc(C)c1NC(=O)N1CCC(n2cnc3ccccc32)CC1`, the cytotoxicity was -24.3% (inactive).
Turning to `Cc1ccc(-n2c(Cn3cnc4ccccc43)nnc2SCC(=O)O)cc1`, the cytotoxicity is -16.2% (inactive).
In the case of `Nc1c(S(=O)(=O)c2cccs2)c2nc3ccccc3nc2n1/N=C/c1cccc(O)c1`, the cytotoxicity is 64.6% (active).
Regarding `Cc1nn(-c2ccccc2)c(N2CCCC2)c1/C=N/n1cnc2scc(-c3ccccc3)c2c1=O`, the cytotoxicity was 24.5% (inactive).
For the molecule `Cc1cc(-c2ccccc2)nc(N2CCN(c3ccccn3)CC2)n1`, the cytotoxicity was 11.2% (inactive).
For `COc1ccc(-n2cnnc2SCC(=O)c2cc(C)n(Cc3cccs3)c2C)cc1`, the cytotoxicity is 0.5% (inactive).
`CCOC(=O)C1CCN(C(=O)CNS(=O)(=O)c2cccs2)CC1`: the cytotoxicity is -14.6% (inactive).
For the molecule `c1ccc(-c2cc(-c3nc(-c4ccccn4)no3)c3ccccc3n2)cc1`, the cytotoxicity was 70.4% (active).
Regarding `Nc1nc(CSc2ncn(-c3ccccc3)n2)cs1`, the cytotoxicity was 15.3% (inactive).
For the molecule `COC(=O)CCSCC(=O)Nc1cc(C)on1`, the cytotoxicity is -18% (inactive).
Under `O=C1CC(c2cccs2)c2cc3c(cc2N1)OCO3` (configuration not stated) stands 1% (inactive); under `Cn1c(=O)c2c(SC3CCCC3)nc(CC(C)(C)C)nc2n(C)c1=O`, -9% (inactive); under `CC(=O)c1cc(-c2ccccc2)n(CCC(=O)NCc2cccs2)c1C`, -24% (inactive).
The same measure for `COc1cc(NS(=O)(=O)c2cc(C)ccc2OC)c(OC)cc1Cl`: -0.5% (inactive); for `COc1cc(NC(=O)c2ccco2)c(OC)cc1NC(=O)c1cc(OC)c(OC)c(OC)c1`: 52.3% (active).
Consider `Cc1cc(Nc2ccccc2)n(-c2nc3ccccc3[nH]2)n1`, for which the cytotoxicity was 4% (inactive).
In the case of `Cc1c(/C=N/n2cnnc2)c2ccccc2n1CCOc1ccccc1`, the cytotoxicity was 67.6% (active).
On to `COc1cc(-c2cc(OC)c3c(C)oc(C)c3c(=O)c2)ccc1O`, for which the cytotoxicity is 38% (inactive).
As for `Cc1cc(=O)[nH]c(N2CCN(C(c3ccccc3)c3ccccc3)CC2)n1`, the cytotoxicity was -6% (inactive).
Take `O=C1CCCC2=C1C(c1cccs1)n1nc(SCc3ccccc3F)nc1N2` (configuration not stated): the cytotoxicity was -11.2% (inactive).
Consider `CCc1[nH]nc2c1C(c1cccnc1)C(C#N)=C(N)O2` (configuration not stated), for which the cytotoxicity was 4.9% (inactive).
On to `Cc1ccc(-c2nn3c(C)nnc3s2)cc1NC(=O)c1ccc(OC(C)C)cc1`, for which the cytotoxicity is -1% (inactive).
On to `CCc1nnc(NC(=O)CSc2nccn2-c2cc(C)cc(C)c2)s1`, for which the cytotoxicity was 7.6% (inactive).
Consider `CC(=O)OCC1OC(n2ccc(=O)[nH]c2=O)C(O)C1O` (configuration not stated), for which the cytotoxicity was -11.3% (inactive).
With `CC(C)(C)NC(=O)CSc1nnc(C2CC2)n1Cc1ccccc1`, the cytotoxicity was -7.8% (inactive).

(Values after PubChem BioAssay AID430 (Sanford-Burnham Center for Chemical Genomics, 2006).)
